From PubChem
ST2 IL33 inh: inhibitors of human ST2 (IL1RL1) binding to IL-33, primary screen, biochemical, AlphaLISA; inhibition, % for hits at 17 µM; AID 1259354, 2018; Interleukin-1 receptor-like 1 (Homo sapiens), Q01638; hit rate 2.3% among 78,000; AlphaLISA ST2-Fc/biotin-IL-33 interaction, 1 h; in the data active = inhibition above about 30%
Target sequence (Q01638 whole entry, looked up): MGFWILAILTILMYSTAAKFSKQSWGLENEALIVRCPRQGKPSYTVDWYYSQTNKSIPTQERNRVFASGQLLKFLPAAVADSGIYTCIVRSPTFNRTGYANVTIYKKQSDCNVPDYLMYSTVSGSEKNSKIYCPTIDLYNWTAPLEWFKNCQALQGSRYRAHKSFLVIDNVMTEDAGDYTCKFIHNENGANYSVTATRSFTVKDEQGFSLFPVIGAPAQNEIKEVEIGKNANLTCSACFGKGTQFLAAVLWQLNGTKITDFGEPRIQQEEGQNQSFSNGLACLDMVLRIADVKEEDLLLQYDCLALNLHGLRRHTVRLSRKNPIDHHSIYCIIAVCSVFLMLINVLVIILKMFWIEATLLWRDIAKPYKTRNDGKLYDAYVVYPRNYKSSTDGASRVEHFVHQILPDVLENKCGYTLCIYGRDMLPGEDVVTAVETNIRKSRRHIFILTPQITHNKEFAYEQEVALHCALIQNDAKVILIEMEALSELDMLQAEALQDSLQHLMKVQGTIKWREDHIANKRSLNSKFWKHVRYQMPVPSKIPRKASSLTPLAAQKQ
Numbers stand for hits; ! = not confirmed by another sample. This excerpt belongs to a sample that is enriched for hits.

Screening Cc1cccc2oc(-c3cccc(N=Cc4cc([N+](=O)[O-])cc([N+](=O)[O-])c4O)c3)nc12 returned ST2 IL33 inh inactive.
Screening Cn1c(-c2cc3ccc(O)cc3oc2=O)nc2ccccc21 returned ST2 IL33 inh inactive.
`O=C(Nc1ccc(N2CCCC2)cc1)c1cc(I)ccc1Cl` gave ST2 IL33 inh 51%.
Screening COc1ccc2nc3oc(C(=O)NCc4cc(Br)ccc4OC)cc3cc2c1 returned ST2 IL33 inh inactive.
Screening CC(C)C(NS(=O)(=O)c1ccc2c(c1)oc(=O)n2C)C(=O)NC1CCCCC1C (centres undefined) returned ST2 IL33 inh inactive.
`CC1CC(OCC(O)CN2CCN(c3ccccc3F)CC2)CC(C)(C)C1` (centres undefined) gave ST2 IL33 inh inactive.
For COc1ccc(Nc2ccccc2)c(C)c1 the results were ST2 IL33 inh 37.0%.
CCCCOc1ccc(NC(=O)NC2(c3ccccc3)CC2)cc1 was read as ST2 IL33 inh inactive.
`c1ccc(-c2noc([C@@H]3Cc4nc[nH]c4CN3CC3CCCCC3)n2)nc1` gave ST2 IL33 inh inactive.
O=C(Nc1ccc(-c2nc3ccccc3o2)cc1)c1cc(=O)c2ccccc2o1 was read as ST2 IL33 inh inactive.
O=C(Nc1ccc(N2CCCC2)cc1)c1ccccc1F was read as ST2 IL33 inh 68.0%.
For Cc1nc(N2CCC(C(=O)NC(C)c3cccs3)CC2)nc2cc(S(C)(=O)=O)ccc12 (centres undefined) the results were ST2 IL33 inh inactive.
`COc1ccc(/C=C/C(=O)N2CCCC(CCC(=O)NC3CC3)C2)cc1` (centres undefined) gave ST2 IL33 inh inactive.
Cn1cc(CC(=O)NCc2ccco2)c2ccccc21 was read as ST2 IL33 inh inactive.
`Cc1cccc(OCCOCCOc2ccc(/C=C3\C(=O)NN(c4ccccc4)C3=O)cc2)c1` gave ST2 IL33 inh 34.0%.
Screening COc1ccc(COc2ccc3c4c(c(=O)oc3c2)CCC4)cc1 returned ST2 IL33 inh inactive.
For Cc1cc(NC2CCCCC2)nc(-c2ccccc2O)n1 the results were ST2 IL33 inh inactive.
OCCN1CCN(c2nc(NCc3ccco3)c3ccccc3n2)CC1 was read as ST2 IL33 inh inactive.
Screening COc1ccc2c(c1)CCC1C2CC[C@@]2(C)C1CC[C@@H]2NCCCCCCN1C(=O)C=CC1=O (some centres undefined) returned ST2 IL33 inh 46%.
For CSc1cccc(NC(=O)COc2ccccc2Cl)c1 the results were ST2 IL33 inh inactive.
COc1cc(N(C)CCC2CCCCO2)ncn1 (centres undefined) was read as ST2 IL33 inh inactive.
`O=S(=O)(NCc1cccnc1)c1cccs1` gave ST2 IL33 inh inactive.
Screening COc1ccc(C(=O)Nc2nc3c(s2)CCCC3)c(OC)c1 returned ST2 IL33 inh inactive.
CCN(C(=O)c1coc2ccccc12)C(C)CO (centres undefined) was read as ST2 IL33 inh inactive.
CC(CCc1ccco1)Nc1nc(C2CCCC2)nc2c1CNC2 (centres undefined) was read as ST2 IL33 inh inactive.
For CC1=C(C(=O)Nc2ccc(Cl)cc2)C(c2cccnc2)n2c(nc3ccccc32)N1 (centres undefined) the results were ST2 IL33 inh inactive.
`O=c1[nH]c2ccccc2n1C1=CCN(c2nccc(N3CCC(O)C3)n2)CC1` (centres undefined) gave ST2 IL33 inh inactive.
C=CCN(Cc1ncccc1C(=O)O)C1CCCC1 was read as ST2 IL33 inh inactive.
O=C1Nc2cc(Cl)c(Cl)cc2N(O)N1c1ccc([N+](=O)[O-])cc1 was read as ST2 IL33 inh inactive.
For COc1ccccc1N1CCN(C2CCCN(Cc3nc4ccccc4n3C)C2)CC1 (centres undefined) the results were ST2 IL33 inh inactive.
For Cc1ccc(C(=O)Nc2cc(Cl)ccc2C)cc1 the results were ST2 IL33 inh inactive.
For CCc1nc2oc(C(=O)c3ccccc3)c(N)c2c2c1COC(C)(C)C2 the results were ST2 IL33 inh 40.0%!.
Screening CC(=O)c1ccc(NC(=O)N2C[C@@H]3C[C@H](C2)c2ccc(NS(=O)(=O)c4cccs4)c(=O)n2C3)cc1 returned ST2 IL33 inh inactive.
`O=C(CCCn1c(=O)[nH]c2ccsc2c1=O)NCc1cccnc1` gave ST2 IL33 inh inactive.
COc1ccc(C2CC(c3ccccc3)=NN2C(=O)c2ccc(F)cc2)cc1 (centres undefined) was read as ST2 IL33 inh inactive.
Screening Cc1c(-c2ccccc2F)[nH]c2ccc(CNS(=O)(=O)N(C)C)cc12 returned ST2 IL33 inh inactive.
`CCOc1cc(/C=C2/C=C(c3ccc(C)cc3)OC2=O)ccc1O` gave ST2 IL33 inh 31%.
Screening CCn1c(CC2CCNCC2)nn(CCC2CCCCN2C)c1=O (centres undefined) returned ST2 IL33 inh inactive.
Screening Cc1ccc(Cl)cc1NS(=O)(=O)c1ccc2[nH]c(=O)c(=O)[nH]c2c1 returned ST2 IL33 inh inactive.
`O=C(Nc1nc(-c2ccc(Cl)cc2)cs1)c1cccs1` gave ST2 IL33 inh inactive.
c1ccc(-c2ncsc2CNCc2nc(-c3ccco3)no2)cc1 was read as ST2 IL33 inh inactive.
CCN(CC)C(=O)C1CCCN(CC(=O)Nc2c(C)nn(CC)c2C)C1 (centres undefined) was read as ST2 IL33 inh inactive.
For CN1CCCC1CCNC1CCCCCC1 (centres undefined) the results were ST2 IL33 inh inactive.
`O=[N+]([O-])c1ccc(C2Nc3cc(Cl)cc(Cl)c3C3C=CCC32)cc1` (centres undefined) gave ST2 IL33 inh 32.0%.
`Cc1ccc(Cl)cc1-c1ccc(/C=C/[N+](=O)[O-])o1` gave ST2 IL33 inh 51%.
Screening COc1cc(Cn2ccnc2C2CCN(C)CC2)cc(OC)c1OC returned ST2 IL33 inh inactive.
CC1(C)CC(=O)c2sc(NC(=O)c3sc4ccccc4c3Cl)nc2C1 was read as ST2 IL33 inh inactive.
Screening C=CCn1c(CNC(=O)CC)nc2ccccc21 returned ST2 IL33 inh inactive.
Screening N#CC1=C2SCN(c3ccc(Cl)cc3)CN2C(=O)CC1c1ccc(F)cc1 (centres undefined) returned ST2 IL33 inh inactive.
For CC(C)CCn1c(SCC(C)C)nc2c1c(=O)[nH]c(=O)n2C the results were ST2 IL33 inh inactive.
For CC1=C[C@@H](CNC(=O)c2ccc(C#N)cc2)[C@H](C(C)C)C[C@H]1CC(=O)NCCN(C)C the results were ST2 IL33 inh 31.0%.
Screening COc1ccc(/C=C2\N=C(c3ccccc3Br)OC2=O)c(OC)c1OC returned ST2 IL33 inh inactive.
For CN(C)c1ccc(Nc2cccc3nccnc23)cc1 the results were ST2 IL33 inh 84.0%.
Cc1ccc(C)c(S(=O)(=O)N=C(c2ccc(Cl)cc2)N(C)C)c1 was read as ST2 IL33 inh 78%.
Screening O=C(Cc1cccs1)N1CCc2c(c(C(=O)N3CCOCC3)nn2CCCc2ccccc2)C1 returned ST2 IL33 inh inactive.
For N=C1S/C(=C/c2ccc(-c3ccccc3C(=O)O)o2)C(=O)N1c1nccs1 the results were ST2 IL33 inh inactive.
`CCOC(=O)C1(CCCc2ccccc2)CCCN(C(=O)CN2CCOC2=O)C1` (centres undefined) gave ST2 IL33 inh inactive.
N#Cc1c(NC(=O)c2cc3cc(Br)ccc3oc2=O)sc2c1CCCC2 was read as ST2 IL33 inh inactive.
`O=C1C2[C@H](C(=O)N1c1cccc(Br)c1)C1c3ccccc3C2(C(=O)O)c2ccccc21` (some centres undefined) gave ST2 IL33 inh inactive.
`CCOC(=O)CC1=C(C(=O)OCC)C(c2ccc(C)o2)C(C#N)=C(N)O1` (centres undefined) gave ST2 IL33 inh inactive.
